AMA1-RON2 inh: disrupts binding of P. falciparum AMA1 to RON2; AlphaScreen AMA1-biotinylated RON2 peptide binding; Potency, µM (titrated, usually from 58.2 µM), for the others: top-dose activity change, negative = inhibition, most hits filed as inhibitors; 360,000 compounds, 0.2% hits;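 also: potency is read from the fitted curve at half-maximal effect; 0% = vehicle wells and -100% = peptide control; nearly all actives have a fitted effect of over 45% in size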
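AMA1 (3D7) with his tag at 25 nM final met compounds first, then biotinylated RON2 peptide at 25 nM; detection used donor plus acceptor beads, 10 µg/mL apiece, read by AlphaScreen after 30 min at room temperature.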
SARS PLpro yeast: SARS-CoV PLP inhibition in yeast; 330,000 compounds, 0.19% hits; S. cerevisiae expressing SARS-CoV PLpro, growth rescue; AID 485353; Potency, µM (doses to about 32.9 µM), without a hit: at the highest dose activity, positive = growth rescue, most hits filed as activators; calls by dose curve; also: potency is read from the fitted curve at half-maximal effect; 0% is about no effect; nearly all actives have a fitted effect of over 55% in size
AmpC inh no detg: AmpC beta-lactamase inhibition without detergent. 330,000 compounds, 0.52% hits. P00811. AID 485341. Potency, µM (doses to about 57.1 µM), without a hit: top-dose activity change, negative = inhibition, actives largely listed as inhibitors. AmpC nitrocefin hydrolysis, absorbance 480 nm, 0.0001% Triton;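 also: potency is read from the fitted curve at half-maximal effect; plate controls were no compound for no effect and no enzyme for full effect; nearly all actives have a fitted effect of over 20% in size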
Target sequence (P00811 whole entry, looked up): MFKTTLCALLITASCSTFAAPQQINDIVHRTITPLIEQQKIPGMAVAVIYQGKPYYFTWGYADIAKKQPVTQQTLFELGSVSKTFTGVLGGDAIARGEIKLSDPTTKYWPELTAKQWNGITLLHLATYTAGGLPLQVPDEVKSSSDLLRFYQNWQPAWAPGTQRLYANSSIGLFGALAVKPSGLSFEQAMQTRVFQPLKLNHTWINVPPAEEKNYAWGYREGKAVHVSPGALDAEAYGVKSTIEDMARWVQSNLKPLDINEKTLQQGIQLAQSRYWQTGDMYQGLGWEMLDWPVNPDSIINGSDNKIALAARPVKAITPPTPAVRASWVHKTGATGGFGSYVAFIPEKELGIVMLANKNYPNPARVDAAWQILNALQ
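AmpC (5.3 nM in the dispensed reagent) in 20 mM phosphate pH 7.0 with 0.01% (detergent screen) or 0.0001% Triton X-100 was preincubated with compounds for 15 min at room temperature. Nitrocefin was then added from an 800 uM solution, and hydrolysis was followed at 480 nm.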
AmpC detergent: AmpC beta-lactamase inhibition with detergent present | P00811 | Potency, µM (highest dose often 114 µM), inactives show at the top dose activity change, negative = inhibition, actives largely listed as inhibitors | 370,000 compounds, 0.041% hits | AmpC hydrolysis of nitrocefin, absorbance 480 nm, 0.01% Triton;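 also: potency is read from the fitted curve at half-maximal effect; 0% = no-compound wells and -100% = no-enzyme wells; nearly all actives have a fitted effect of over 25% in size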
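AmpC (5.3 nM in the dispensed reagent) in 20 mM phosphate pH 7.0 with 0.01% (detergent screen) or 0.0001% Triton X-100 was preincubated with compounds for 15 min at room temperature. Nitrocefin was then added from an 800 uM solution, and hydrolysis was followed at 480 nm.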
Cycloheximide cs: counter-screen for Shiga toxin inhibitors: cycloheximide protein synthesis inhibition; 300,000 compounds, 12% hits; max response, %; cell reporter, cycloheximide protein synthesis inhibition counterscreen; in the data active = max response mostly above about 13%, no sharp cut-off; inactive = mostly below about 14%; also: read at 38.3 µM for the half of the compounds with a filed dose; 0% is about no effect
Shiga inhibitor: blocks Shiga toxin action in Vero cells; Vero cells, Shiga toxin protein synthesis inhibition reporter; 290,000 compounds, 9.2% hits; inhibition, % at 38.7 µM; in the data active = inhibition mostly above about 28%, no sharp cut-off; inactive = mostly below about 43%; also: 0% is about no effect
An asterisk follows results filed as active; ? = inconclusive; . = no result given; + = active, no number; [ ] = another dose, or the depositor's remark. This is one part of a sample in which hits are shown more often than they occur. Unless noted, calls follow the shape of the dose curve; as a rule, active = well fitted curve in the direction sought with a large enough effect; inconclusive = small, poorly fitted or top-dose-only effect, or another doubt; inactive = no such curve, though single readings can be large; an effect the other way counts as inactive or inconclusive.

SMILES | AMA1-RON2 inh | SARS PLpro yeast | AmpC inh no detg | AmpC detergent | Cycloheximide cs | Shiga inhibitor
O=C(CCCOc1ccc(Cl)cc1Cl)NCCCO | 7% | 2% | 2% | -13% | 12 | -20
Cc1nc2ccccc2cc1C(=O)N/N=C/c1cccs1 | -14% | -13% | -20% | 1% | -3 | -8
COc1ccc2c(c1)CC/C2=N\OC(=O)c1ccccc1C | 0% | -16% | -15% | ? | 50* | 135*
COc1ccc(NC(=O)c2[nH]c(C)c(C(C)=O)c2C)cc1 | -19% | -2% | -28% | -1% | 42* | 79*
COC(=O)c1ccc(N2C(=O)c3cc(N4CCOCC4)c([N+](=O)[O-])cc3C2=O)cc1 | -2% | 26% | -13% | 6% | -6 | -5
Cc1c(Cl)cccc1NC(=O)CCCn1nc([N+](=O)[O-])cc1C | -6% | 4% | -9% | 0% | -3 | -3
CC(C)(C)c1ccc(/C=C/C(=O)Nc2ccncc2)cc1 | 10%[2.32 µM] | ? | -47% | -1% | 53* | 67*
Cc1cc(=O)oc2c(C)c(OCC(=O)Nc3cccnc3)ccc12 | 2% | 4% | -7% | -10% | 31* | 41*
O=C1c2ccccc2C(=O)N1CSc1nnc(Nc2ccccc2)s1 | -6% | 1% | -19%[2.29 µM] | 3% | -4 | 18
O=C(c1ccc([N+](=O)[O-])cc1[N+](=O)[O-])N1CCN(C(=O)C2CCCO2)CC1 (stereo not given) | 86% | 2% | -3% | -1% | . | .
Cc1nc2nc(-c3ccc(Cl)cc3)nn2c(C)c1Cl | . | 5% | -11% | -10% | 3 | -7
C/C(=N\NC(=O)c1cccc(Cl)c1)c1cccc(NC(=O)C(C)C)c1 | 14% | -23% | -2% | -10% | 30* | 46*
Cc1ccccc1-c1noc(-c2ccccc2C(=O)NCc2ccco2)n1 | -13% | -1% | -14% | 4% | 18* | 60*
O=C(O)C(=Cc1ccnc2ccccc12)C(=O)O | -3% | . | . | . | . | .
O=C(NCC1CCCO1)c1cnn2c1NC(c1ccccc1)CC2C(F)(F)F (stereo not given) | 2% | 1% | 62% | 1% | -5 | 13
CCC1CCCCN1CCCNC(=O)CNC(=O)c1nn(-c2ccc(OC)cc2)c(=O)c2ccccc12 (stereo not given) | -11% | 0% | 29% | -2% | 0 | 3
N/C(=N\OC(=O)c1cccc(F)c1)c1cccc([N+](=O)[O-])c1 | -9% | -4% | -38% | -14% | 18* | 31*
CCN(C(=O)c1cn(C)c(=O)c2cc(OC)c(OC)cc12)c1ccccc1C | -12% | -4% | 24% | 2% | -2 | -6
CCOC(=O)N1CCN(C(=O)CSc2nc3nc(C)cc(C)n3n2)CC1 | 11% | 3% | -16% | . | . | .
Cc1ccc(-n2c(CCC(=O)O)ccc2-c2cccs2)cc1C | -4% | -6% | -43% | 10% | 7.9* | 39
COc1ccc(C(C#N)N2CCC(c3ccccc3)=N2)cc1OC (stereo not given) | 2% | -2% | -4% | -13% | 17* | 27
CCOc1ccc(S(=O)(=O)N(CC(=O)Nc2ccc(OC)c(Cl)c2)c2ccccc2)cc1 | . | . | . | 11% | . | .
COc1ccccc1NC(=O)COC(=O)/C=C/c1ccc2c(c1)OCO2 | -3% | 0% | -33% | ? | 52* | 84*
CC(C)(C(=O)N1CCC1(C)C(=O)NS(=O)(=O)c1ccc(Cl)s1)c1ccccc1 (stereo not given) | -2% | . | . | . | . | .
CCc1cccc(NC(=O)c2cnn(-c3ccccc3)c2C)c1 | 5% | -13% | -15% | 2% | 45* | 137*
SMILES | AMA1-RON2 inh | SARS PLpro yeast | AmpC inh no detg | AmpC detergent | Cycloheximide cs | Shiga inhibitor
O=C(/C=C/c1cccs1)Nc1ccc(N2CCOCC2)c(S(=O)(=O)Nc2cc(Cl)ccc2Cl)c1 | -24% | 6% | ? | 3% | 0 | -5
CCCOC(=O)NC1C(NC(=O)OCCC)N(C)C(=O)N1C (stereo not given) | 5% | 0% | -6% | -7% | -2 | 28
CN(C)c1ccc(C(=O)/C=C/c2ccc(Br)cc2)cc1 | -4% | 10% | -19% | 1% | 23* | 58*
Cc1ccc(S(=O)(=O)N2CCCCC2)cc1C(=O)c1nccn1C | -1% | -4% | -9% | -6% | -1 | -19
Cc1[nH]nc(SCC(=O)N2CCCCC2)c1[N+](=O)[O-] | -4% | 5% | -31% | 0% | 23* | 86
Cc1ccc(NC(=O)Cn2nc(C(F)(F)F)c3c2CCC3)cc1 | -4% | -5% | -16% | ? | -7 | -1
COc1ccc(CC(=O)O/N=C(\N)c2ccncc2)cc1 | 4% | 0% | -1% | 1% | 15* | 82*
O=C(Nc1ccc(Br)cn1)c1ccc2ccccc2c1 | -4% | 2% | -44% | ? | 29* | .
COc1ccc(CN(C(=O)c2cc3ccccc3oc2=O)C2CCS(=O)(=O)C2)cc1 (stereo not given) | -5% | 4% | 3% | -7% | 32* | 62*
CNC(=O)COc1ccc2oc3c(c2c1)CCCC3 | 9% | 1% | 23% | -12% | 9 | 19
COc1cccc(OCc2cc(C(=O)N3CCN(C)C(c4ccccc4)C3)no2)c1 (stereo not given) | 0% | -9% | 143% | -3% | 32* | 77*
O=C(NNc1ccccc1[N+](=O)[O-])Nc1ccccc1 | 7% | -2% | -23% | 3% | 15 | -5
O=C(N/N=C\c1cccc(F)c1)c1ccc(-c2ccccc2)cc1 | 13% | -2% | -49% | 5% | 21* | 26
c1ccc(OCCN2CCN(Cc3nc(-c4ccc5c(c4)OCO5)no3)CC2)cc1 | -3% | 0% | 105% | 10% | 7 | 3
Cc1ccc(-c2cnc(C(O)c3c(C)cccc3C)[nH]2)cc1 (stereo not given) | 11% | . | . | . | . | .
CCCCC(=O)Nc1nnc(-c2ccc(OC)cc2)s1 | 1% | -18% | -13% | -1% | 23 | 35*
COc1ccc(S(=O)(=O)N2CCCC2CNC(=O)C(=O)NCCc2ccccc2)cc1 (stereo not given) | -1% | 0% | 102% | ? | . | .
C/C(=N\Nc1nccnc1Cl)c1ccc(F)cc1 | 41% | 0% | -10% | -8% | 33* | 85*
Cc1cc(Cl)c2oc(C(=O)N(C)CCCCN3CCOCC3)c(C)c2c1 | 10% | -4% | 158% | 0% | -1 | -2
c1ccc(CN2CCN(c3nc4ccccc4s3)CC2)cc1 | -4% | 0% | 34% | 3% | 53* | 96*
Cc1ccc2c(CC(=O)Nc3sccc3C(N)=O)coc2c1 | -23% | -17% | -24% | 4% | 41* | 81*
N#Cc1ccccc1OCC(=O)NCC1(N2CCCCC2)CCCCC1 | 2% | -3% | -25% | 4% | 5 | -2

Screening results as filed in PubChem BioAssay.
